Compounds with a hit are over-represented: about 11% of the library has one in this group of screens.
ALDH1A1 inh – blocks purified human ALDH1A1 activity; P00352; Purified ALDH1A1, NADH fluorescence, propionaldehyde substrate; Potency, µM (titrated, usually from 75.3 µM), for inactives: at the highest dose activity, negative = inhibition, hits mostly inhibitors; actives 7.3% (n = 220,000); active means well fitted inhibition curve with a large enough effect, not every such curve was filed as active; inconclusive means small, poorly fitted or top-dose-only effect, or another doubt; inactive means no such curve, though single readings can be large or run the other way;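 further: potency means the concentration at half of the fitted maximal effect; plate controls were no enzyme wells and a reference inhibitor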
Target sequence (P00352 whole entry, looked up): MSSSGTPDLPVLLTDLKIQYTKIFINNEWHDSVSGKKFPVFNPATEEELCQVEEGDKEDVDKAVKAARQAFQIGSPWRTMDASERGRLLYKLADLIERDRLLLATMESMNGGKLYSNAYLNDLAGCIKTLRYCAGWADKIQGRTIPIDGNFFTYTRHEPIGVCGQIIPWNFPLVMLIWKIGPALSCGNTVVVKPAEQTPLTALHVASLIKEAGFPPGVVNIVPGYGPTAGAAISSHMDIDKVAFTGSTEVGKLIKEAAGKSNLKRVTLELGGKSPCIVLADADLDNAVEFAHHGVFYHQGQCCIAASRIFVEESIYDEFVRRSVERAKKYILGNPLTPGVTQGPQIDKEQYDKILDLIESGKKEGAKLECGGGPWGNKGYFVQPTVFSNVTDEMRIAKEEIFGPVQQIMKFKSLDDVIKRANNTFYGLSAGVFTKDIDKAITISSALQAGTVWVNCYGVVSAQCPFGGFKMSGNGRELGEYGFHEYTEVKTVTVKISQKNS
IMPase inh – IMPase inhibition in cells. CHO-M1 cells, IP1 accumulation, HTRF TR-FRET ratio. 120,000 tested, under 10 active. inhibition (IP1 accumulation), % at 46.1 µM; active means well fitted curve in the direction sought with a large enough effect in the signal ratio, not every such curve was filed as active; inconclusive means small, poorly fitted or top-dose-only effect, or a change in a side signal; inactive means no such curve, though single readings can be large or run the other way; the % refers to the signal ratio;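 further: cells stimulated with carbachol in lithium chloride buffer; plate controls were DMSO basal wells for no effect and reference inhibitor wells for full effect; higher means more IMPase inhibition seen as more IP1 and lower FRET ratio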
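Elevated IP1 in lysates lowers TR-FRET signal (665/620 ratio and 620 channel reported). Cells were CHO-M1, given carbachol (50 uM as added) plus 50mM LiCl, pH 7.4, 30 min, 37C; compounds titrated up to 46 uM; AC50 by Hill equation.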
HPGD inh – HPGD (human) dehydrogenase inhibition. P15428. Potency, µM, inactives show at the highest dose activity change, negative = inhibition, most hits filed as inhibitors. actives 4.3% (n = 150,000). purified HPGD, NADH fluorescence kinetic, PGE2 substrate; active means well fitted inhibition curve with a large enough effect, not every such curve was filed as active; inconclusive means small, poorly fitted or top-dose-only effect, or another doubt; inactive means no such curve, though single readings can be large or run the other way; further: potency means the concentration at half of the fitted maximal effect
Target sequence (P15428 whole entry, looked up): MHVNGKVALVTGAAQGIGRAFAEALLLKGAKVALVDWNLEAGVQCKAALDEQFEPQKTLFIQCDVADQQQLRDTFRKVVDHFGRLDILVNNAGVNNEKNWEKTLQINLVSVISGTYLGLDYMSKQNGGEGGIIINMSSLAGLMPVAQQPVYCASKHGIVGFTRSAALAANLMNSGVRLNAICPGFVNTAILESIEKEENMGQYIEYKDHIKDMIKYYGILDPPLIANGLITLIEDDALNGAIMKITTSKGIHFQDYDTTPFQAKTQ
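20 nM HPGD preincubated 15 min at room temperature with compound in 50 mM Tris-HCl pH 8, 0.01% Tween 20. Started with 1 mM NAD+ and 30 uM prostaglandin E2; NADH fluorescence (360/450 nm) read 5 times over 30-s intervals, last minus first.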
12-hLO inh – inhibitors of human 12-lipoxygenase (ALOX12); P18054; Potency, µM (doses to about 57.1 µM), for inactives: at the top dose activity change, negative = inhibition, actives largely listed as inhibitors; actives 0.12% (n = 150,000); purified 12-hLO, xylenol orange hydroperoxide absorbance; further: potency means the concentration at half of the fitted maximal effect; nearly all actives have a fitted effect of over 55% in size
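Hydroperoxide output read as Fe(III)-xylenol orange absorbance, 573-to-405 nm ratio, after 30 min reaction with 40 uM arachidonic acid. Enzyme: 150 nM purified human 12hLO, 15 min compound preincubation; 25 mM Hepes pH 7.0, room temperature.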
IMPase Li inh – membrane-permeable IMPase blocker, potentiated with lithium. actives 0.35% (n = 210,000). Potency, µM (doses to about 59.4 µM), inactives show top-dose activity, negative = IMPase inhibition, usual class: inhibitors. CHO-M1 cells, IP1 TR-FRET (IP-One), carbachol + lithium;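 further: IP1 builds up when IMPase is blocked and the TR-FRET signal falls; potency means the concentration at half of the fitted maximal effect; plate controls were basal vehicle for no effect and high inhibitor control for full effect; nearly all actives have a fitted effect of over 50% in size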
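Readout is a homogeneous TR-FRET IP1 immunoassay (Ex 320, Em 665 and 620), where raised cytosolic IP1 lowers signal. Cells were CHO-M1 treated 30 min at 37C with test compounds plus a little lithium; AC50 values came from Hill-equation fitting.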
PNC assembly inh – inhibitors of perinucleolar compartment assembly | PC3M PTB-GFP, PNC prevalence imaging, 16 h; hits give low values | activity change (PNC), negative = inhibition, % at 10 µM | actives 3.1% (n = 140,000);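 active means readout at or below -70, meaning at least 70% loss of cells showing the perinucleolar compartment, a nuclear body marking cancer cells; inconclusive means readout between -30 and a set limit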;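 further: plate controls were DMSO wells for no effect and camptothecin positive control wells for full effect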
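Read-out is percentage of cells bearing a perinucleolar compartment, from automated 20x imaging of fixed, Hoechst-stained PC3M PTB-GFP cells. Cells were seeded 4 h, then exposed 16 h to compound (23 nl of library stock) in duplicate plates.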
Numbers without * were called inactive; ? = inconclusive; / = no result given; ! = a repeat was not active; [ ] = another dose, or the depositor's remark. Unless noted, the call rests on the fitted dose curve; in most records, active means well fitted curve in the direction sought with a large enough effect; inconclusive means small, poorly fitted or top-dose-only effect, or another doubt; inactive means no such curve, though single readings can be large; an effect the other way counts as inactive or inconclusive. Unless noted, on the % scale 0 is the no-effect control and ±100 the full control effect.

SMILES	ALDH1A1 inh	IMPase inh	HPGD inh	12-hLO inh	IMPase Li inh	PNC assembly inh
C=C1c2cccc(OC)c2O[C@H](C(=O)OCC)[C@@H]1CCC(C)C	?	/	-27.9%	0.1%[0.00818 µM]	6.2%	/
C[C@@H]1C[C@H](OC(=O)c2ccccc2O)CC(C)(C)C1	4.1%[20.9 µM]	0.0[20.6 µM]	-1.3%	0.4%[25.6 µM]	15.7%	/
O=C(Oc1ccccc1)N1CCC2(CC1)CN(c1ccncc1)C2	-13.9%	/	-3.2%	6.8%	24.1%	/
CCOc1cc(CNc2ccc(N(C)C)cc2)cc(Br)c1OCC(=O)NC(C)(C)C	3.16µM*	?	-24.0%	-4.5%	-7.1%[38.3 µM]	?
Cc1ccc(-c2nn(-c3ccccc3)cc2CN(Cc2ccccc2)C(=O)c2ccco2)o1	11.2µM*	14.4	-26.6%	-13.1%	19.6%[38.3 µM]	?
CC1CCCC(NC(=O)C2CCN(S(=O)(=O)N3CCCCCC3)CC2)C1C (configuration not stated)	?	/	-10.1%	3.4%	7.1%	12.6
COc1ccc(CNc2ncnc3ccc(-c4cccc(C#N)c4)cc23)c(OC)c1	?	/	/	/	12.6%	/
COc1cc2oc(=O)cc(-c3ccc(-c4sccc4C=O)cc3)c2c(OC)c1OC	-6.7%	/	-11.1%	-3.4%[0.00818 µM]	19.8%	/
O=C1c2c(O)cc(O)cc2O[C@@H](c2ccc(O)c(O)c2)[C@H]1O	/	16.5	/	?	/	/
C[C@@H]1C(=O)O[C@@H]2C[C@]34[C@H]5C[C@@H](C(C)(C)C)[C@@]36[C@@H](OC(=O)[C@@H]6O)O[C@@]4(C(=O)O5)[C@@]12O	2.4%[20.9 µM]	1.2[20.6 µM]	1.3%	-4.7%[25.6 µM]	2.5%	/
CSC1=NSC2=NC(=O)/C(=C/c3coc4ccc(O)cc4c3=O)C(=N)N12	?	/	22.4µM*	-8.2%	0.8%	?
O=c1c2[nH]c3ccccc3c2ncn1CCCn1ccnc1	-15.4%	-4.3	-20.4%	7.2%	15.1%[38.3 µM]	14.5
COc1ccc(OC)c(NC(=O)c2c(NC(=O)CCC(=O)O)sc3c2CCCCC3)c1	-10.1%	/	-0.6%	-2.0%	-8.7%	47.3
CC(C)C=O	-15.0%	/	-4.6%	-1.8%	-7.7%	/
COc1ccccc1/C=C/C=N/n1c(-c2ccc(Cl)cc2)n[nH]c1=S	11.2µM*	/	/	/	/	/
N#CC1=C2N=C(N)c3c(sc4c3CCCCC4)N2C2=C(C(=O)CCC2)C1c1ccccc1 (configuration not stated)	5.01µM*	-0.2	-9.6%	-15.1%	-25.1%[38.3 µM]	16.8
OCC1(Cc2ccccc2)CCN(Cc2ccc(-c3ccco3)cc2)CC1	?	/	/	/	19.7%	/
N#CC(=C=[N-])c1nc2ccccc2nc1-[n+]1cccc(NC(=O)c2ccccc2)c1	14.1µM*!	/	/	/	/	/
CCc1c(C)sc(NC(=O)c2cc(C)on2)c1C#N	?	9.9	-16.1%	-1.2%	8.5%[38.3 µM]	33.7
CC1(C)Cc2c(sc3c2c(=N)n(Cc2ccco2)c(=O)n3CC(=O)Nc2ccccc2)CO1	?	3.1	-8.5%	-4.7%	46.7%[38.3 µM]	?
Cn1nc(-c2ccc(Cl)cc2)c2cc(C(=O)NC3CC3)sc21	?	4.0	-16.2%	5.6%	-10.4%[38.3 µM]	-86.0*
Cc1sc(NC(=O)c2ccc(F)cc2)c(CN2CCCCCC2)c1C	10µM*	/	-25.0%	-6.8%	-1.1%	?
NC(=NCCc1ccccc1)NS(=O)(=O)c1ccc2ccccc2c1	1.4%	/	-9.4%	-5.1%	2.6%	7.0
Cc1ccc(NCc2ccccc2OCc2ccccc2F)cc1	0.4%	0.0	-21.6%	-7.4%	45.7%[38.3 µM]	-18.5
COc1ccc(-c2csc(C3=C(O)CN(Cc4ccc(Cl)cc4)C3=N)n2)cc1OC	6.8%	-0.6	-4.0%	-1.6%	27.5%[38.3 µM]	36.5
SMILES	ALDH1A1 inh	IMPase inh	HPGD inh	12-hLO inh	IMPase Li inh	PNC assembly inh
C=CCN1C(=O)CSc2ccc(C(=O)NCc3cccs3)cc21	8.91µM*	/	/	/	5.8%	/
OCCN1CCN(C(=S)c2ccc(Cl)c(Cl)c2)CC1	?	12.3	14.1µM*	-20.8%	15.7%[38.3 µM]	-15.2
Cc1cccc(Sc2c([N+](=O)[O-])ncn2C)c1	0.1%	5.1	5.01µM*	-21.6%	7.94µM*	-7.4
CCC1(C)N([O-])C(C)=C(c2ccccc2)[N+]1=O (configuration not stated)	5.9%	-3.2	1.3%	1.8%	6.9%[38.3 µM]	-88.3*
CC[C@H]1C2=C3C(CC[C@H]4C(OC)OC[C@](C)([C@@H]34)N(C(=O)OC(C)(C)C)C2)C(CO)C1CO (some centres not stated)	-6.4%	/	-3.1%	-1.7%	-12.7%	/
N#Cc1ccccc1Sc1ccccc1C(=O)OCC(=O)NC12CC3CC(CC(C3)C1)C2	-4.6%	/	12.6µM*	-4.0%	6.1%	-4.9
CN(C)C(=S)c1ccc(N(C)C)cc1	0.794µM*	/	/	/	22.3%	/
COC(=O)c1ccc(/C=C(\C#N)C(=O)NC(C)c2ccccc2)cc1 (configuration not stated)	?	7.0	-18.0%	-4.5%	22.3%	-99.9*
COC(=O)c1cc(NC(=O)C2CC=CCC2C(=O)O)cc(C(=O)OC)c1 (configuration not stated)	12.6µM*	4.2	-7.0%	-10.4%	-0.8%	28.5
Cn1c(N/N=C/c2c[nH]c3ccccc23)nc2ccccc21	15.8µM*	15.5	?	?	-28.6%[38.3 µM]	15.1
O=C(CSc1cccc[n+]1[O-])C12CC3CC(CC(C3)C1)C2	?	/	/	/	5.0%	/
CCCCCn1c(CN2CCN(C(=O)OCC)CC2)nc2c1c(=O)[nH]c(=O)n2C	11.2µM*	12.6	0.3%	-1.8%	0.0%	?
NNC(=O)c1sc2cc(C(F)(F)F)cnc2c1-c1ccccn1	7.08µM*	/	/	/	-1.7%	/
COc1ccc(C2C(C(=O)N3CCC(C)CC3)c3ccccc3C(=O)N2C)cc1 (configuration not stated)	-4.6%	-14.6	-6.1%	1.5%	4.0%	-85.9*
O=C(CCn1cnc2ccccc2c1=O)Nc1nc(-c2ccc(Br)cc2)cs1	0.3%	-7.5	-9.2%	-6.3%	-13.4%	-27.5
O=C(O)c1ccccc1-c1ccccc1C(=O)Nc1ccc2c(c1)Cc1ccccc1-2	8.3%[13.5 µM]	/	-4.1%	2.2%[11.4 µM]	-8.4%	/
c1ccc(Nc2nc(-c3ccc4c(c3)OCO4)nc3ccccc23)cc1	?	/	/	/	17.3%	/
C=CCOC(=O)N[C@H](/C(C(=O)OC)=C(\C)NCc1ccccc1)c1cccc(OC)c1	3.1%	/	-8.4%	/	14.0%	/
CCCCCCCCCCCCCCCCCCOC[C@@H](O)COP(=O)([O-])OCC[N+](C)(C)C	4.6%	/	-5.1%	0.3%	9.8%	/
C=CCOC(=O)/C(=C/c1ccco1)NC(=O)/C=C/c1ccccc1	15.8µM*	-0.9	-29.4%	-18.1%	51.1%[38.3 µM]	-0.2
COc1cccc(-c2cncnc2Nc2ccc(F)cc2)c1	-11.9%	/	/	/	-0.4%	/
Cc1cc(C)nc(SCc2cc(=O)c(OC(=O)c3cccc([N+](=O)[O-])c3)co2)n1	0.0562µM*	-8.6	-3.7%	-9.6%	3.2%	-5.1

Assay outcomes: PubChem, National Center for Advancing Translational Sciences (NCATS)
